# Records with an inconclusive call do not appear. Where a call stands in place of a potency, no number is given. A number with no mark means an inactive call. Activity calls are given as the source filed them. Calls come from the whole dose curve; as a rule, active = well fitted curve in the direction sought with a large enough effect; inconclusive = small, poorly fitted or top-dose-only effect, or another doubt; inactive = no such curve, though single readings can be large; an effect the other way counts as inactive or inconclusive.
# What was measured:
# [1] = BET inhibitor-based combinations targeting novel dependencies in MECOM-rearranged (r) AML: SET-2 cell line (AID 2202231); settings: SET-2 AML cells viability, CellTiter-Glo luminescence, 48 h; viability: hits give low values, concentration not given here; note: nearly all actives have a fitted effect of over 35% in size
# Procedure, shortened: (§1)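 Cells were plated at 500 per well and exposed to an 11-point dose series of each drug for 48 hr. Viability was measured by CellTiter-Glo luminescence, normalized to DMSO and empty-well controls, and summarized as AUC and per-cell-line Z-AUC.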
# [2] = BET inhibitor-based combinations targeting novel dependencies in MECOM-rearranged (r) AML: AML-194 cell line (AID 2202237; note: nearly all actives have a fitted effect of over 40% in size)
# Procedure, shortened: as §1
# [3] = BET inhibitor-based combinations targeting novel dependencies in MECOM-rearranged (r) AML: UCSD-AML1 cell line (AID 2202235); note: nearly all actives have a fitted effect of over 40% in size
# Procedure, shortened: (§2)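 Activity is given as area under the curve and as Z-AUC, mean-centred within each cell line. It comes from 11-point dose curves normalized to DMSO and empty wells. CellTiter-Glo luminescence was read after 48 hr drug exposure of 500 cells/well.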
# [4] = BET inhibitor-based combinations targeting novel dependencies in MECOM-rearranged (r) AML: AML-191 cell line (AID 2202236; note: nearly all actives have a fitted effect of over 35% in size)
# Procedure, shortened: as §1
# [5] = BET inhibitor-based combinations targeting novel dependencies in MECOM-rearranged (r) AML: HNT-34 cell line (AID 2202234); note: nearly all actives have a fitted effect of over 35% in size
# Procedure, shortened: as §2
# Potency is the fitted concentration of half-maximal effect.
Compound,Potency [1],Potency [2],viability [1] [%],Potency [3],Potency [4],Potency [5]
CCC[C@H](NC(=O)[C@@H]1[C@H]2CCC[C@H]2CN1C(=O)[C@@H](NC(=O)[C@@H](NC(=O)c1cnccn1)C1CCCCC1)C(C)(C)C)C(=O)C(=O)NC1CC1,0.263 µM (active),inactive,–,–,–,–
CC/C(=C(/c1ccc(/C=C/C(=O)O)cc1)c1ccc2[nH]ncc2c1)c1ccc(F)cc1Cl,–,inactive,98.4,inactive,inactive,–
COc1ccc2nc(S(=O)Cc3ncc(C)c(OC)c3C)[nH]c2c1 (stereo not given),–,inactive,95.9,inactive,inactive,–
COC(=O)[C@H]1[C@@H](O)[C@@]2(O)c3c(OC)cc(O[C@@H]4O[C@@H]([C@@H](O)CO)CO[C@H]4OC)cc3O[C@@]2(c2ccc(OC)cc2)[C@@H]1c1ccccc1,–,–,77.8,–,inactive,–
CN[C@@H](C)C(=O)N[C@H](C(=O)N1CCC[C@H]1C(=O)Nc1sc(-c2ncco2)nc1-c1ccccc1)C1CCCCC1,–,inactive,112,1.18 µM (active),–,–
CN(C(=O)CNC(=O)/C=C/c1cccc(Cl)c1)C1CCS(=O)(=O)CC1,0.662 µM (active),–,–,inactive,–,–
C=CC[C@@H]1/C=C(\C)C[C@H](C)C[C@H](OC)[C@H]2O[C@@](O)(C(=O)C(=O)N3CCCC[C@H]3C(=O)O[C@H](/C(C)=C/[C@@H]3CC[C@@H](O)[C@H](OC)C3)[C@H](C)[C@@H](O)CC1=O)[C@H](C)C[C@@H]2OC,–,20.9 µM (active),51.4,–,18.6 µM (active),23.5 µM (active)
C=C1CCC[C@]2(C)C=C3OC(=O)C(C)=C3C[C@@H]12,–,inactive,112,–,inactive,inactive
